About 1,200 (0.35%) of roughly 340,000 compounds were called active.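 How the source made its calls: active means potentiation over 3 SD above the plate norm (cut at about 30% in these data); inactive means the rest.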 This excerpt belongs to a sample that is enriched for actives.

For the test, the target named is D(2) dopamine receptor (Homo sapiens) (UniProt P14416). Put plainly: HTS Assay for Positive Allosteric Modulators of the Human D2 Dopamine Receptor: Primary Screen for Potentiators. Further: 0% is about no effect. Particulars: HEK293 T-REx D2, calcium flux, EC20 dopamine potentiation; at 10 µM; stronger effect = higher value. In a few lines: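 Using a no-wash calcium dye in inducible, force-coupled HEK293 Trex cells expressing D2, we tracked fluorescence each second for 180 s after compound, then for 180 s after EC20 dopamine to detect augmented signalling.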
Sequence of D(2) dopamine receptor (Homo sapiens) (P14416 whole entry, looked up): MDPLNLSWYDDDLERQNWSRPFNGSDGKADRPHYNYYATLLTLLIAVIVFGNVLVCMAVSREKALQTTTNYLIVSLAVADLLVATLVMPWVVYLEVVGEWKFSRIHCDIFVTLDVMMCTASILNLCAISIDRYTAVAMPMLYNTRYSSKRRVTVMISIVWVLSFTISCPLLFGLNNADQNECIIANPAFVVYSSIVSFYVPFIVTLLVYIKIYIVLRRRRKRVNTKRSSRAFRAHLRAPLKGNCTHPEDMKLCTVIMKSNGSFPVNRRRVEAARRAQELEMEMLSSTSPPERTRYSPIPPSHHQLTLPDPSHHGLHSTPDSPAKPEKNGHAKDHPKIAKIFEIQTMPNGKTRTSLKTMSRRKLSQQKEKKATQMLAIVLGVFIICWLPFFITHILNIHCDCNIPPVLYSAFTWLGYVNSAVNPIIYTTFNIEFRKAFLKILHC
In general terms: Calcium flux is commonly read through the fluorescence of an indicator in the cells.
For `CCOc1ccc(NC(=S)N2CCC(N(C)CC3CCCO3)CC2)cc1` (stereo unspecified), the potentiation was -4.46% (inactive). As to `COc1ccc(S(=O)(=O)N2CCC(C(=O)NCc3ccco3)CC2)cc1C`, the potentiation was 6.74% (inactive). Regarding `CCc1ccc(C2C(C(=O)Nc3ccccc3)=C(C)Nc3c(C(=O)Nc4ccc(C)cc4)cnn32)cc1` (stereo unspecified), the potentiation was 4.34% (inactive).

Take `CCCCOc1ccc(CN2C(=O)C(=O)c3cc(Br)cc(C)c32)cc1OC`: the potentiation is 21.8% (inactive). Then `Cc1ccc(NC(=O)c2oc3ccccc3c2NC(=O)Cc2cccs2)cc1`, with -10% (inactive); and `NC(=O)CSc1nc2c(oc3ccccc32)c(=O)n1Cc1ccccc1`, with 4.88% (inactive); and `COc1cccc(-n2cc(C(=O)NCc3cccc(Cl)c3)c3ccccc3c2=O)c1`, with 3.92% (inactive).

For `CCN(CC(=O)NCCc1ccccc1)S(=O)(=O)c1ccccc1`, the potentiation was 13.4% (inactive).

Take `CCOc1ccc(NC(=S)N2CCCCCC2)cc1`: the potentiation was 30.1% (active). Then `CCn1c(SCC(=O)c2ccc(Cl)s2)nnc1-c1cccs1`, with 5.97% (inactive). In the case of `Cc1ccc(-c2nn(CCC(=O)Nc3ccc(Cl)c(Cl)c3)c(=O)c3ccccc23)cc1` it was -14.9% (inactive).

As for `CC(=O)NCCC(=O)Nc1cc(S(=O)(=O)N2CCCCC2)ccc1Oc1cccc(C)c1`, the potentiation is -0.184% (inactive). In the case of `CCn1c2ccccc2c2cc(CN3CCN(Cc4cccc(Cl)c4)CC3)ccc21` it was -11.2% (inactive). In the case of `CC1=NCCN1S(=O)(=O)c1cccc([N+](=O)[O-])c1` it was 12.8% (inactive); in that of `O=C(NCCc1ccc(F)cc1)c1ccc2nccnc2c1`, 1.21% (inactive).

As to `CC(C)c1ccc(C(=O)NCCCc2ccccc2)cc1`, the potentiation is -14.7% (inactive). Then `O=C(CCn1c(=O)c2ccccc2n(Cc2ccc(Cl)cc2)c1=O)NCc1ccc2c(c1)OCO2`, with -11.6% (inactive).

With `CN(Cc1ccccc1)S(=O)(=O)c1ccc(F)c(C(=O)Nc2cccc(Cl)c2Cl)c1`, the potentiation is -2.84% (inactive). Take `Cc1c(NC(=O)CSc2cccc3cccnc23)c(=O)n(-c2ccccc2)n1C`: the potentiation was 13.1% (inactive). In the case of `Clc1ccc(C2CC(c3cccs3)n3ncnc3N2)cc1Cl` (stereo unspecified), the potentiation is -0.578% (inactive).

Regarding `COc1cc(Cl)ccc1Nc1ncc(C(=O)N2CCN(c3ccccc3OC)CC2)c2ccccc12`, the potentiation was -3.04% (inactive). In the case of `Clc1ccc(CSc2nncn3c2cc2occc23)cc1` it was 0.301% (inactive).

`COc1ccccc1N1CCN(c2ccc(=O)n(CC(=O)NCc3ccc(OC(C)C)cc3)n2)CC1`: the potentiation was -2.29% (inactive). In the case of `Cn1c(=O)[nH]c(=O)c2c1nc(NCCCn1ccnc1)n2Cc1cccc(Br)c1` it was 40% (active). As to `Nc1nc(Nc2ccccc2F)nc(NC2CCCCC2)c1[N+](=O)[O-]`, the potentiation was 6.13% (inactive). As for `Nc1ncc(S(=O)(=O)Nc2ccc(OC(F)(F)F)cc2)cn1`, the potentiation was -3.21% (inactive).

Consider `CCc1nn(CC(=O)N2CCN(c3cccc(C(F)(F)F)c3)CC2)c(=O)c2cc3occc3n12`, for which the potentiation is 4.66% (inactive). Then `CCOC(=O)C1CCN(Cc2nnc(-c3cccc(Br)c3)o2)CC1`, with -5.55% (inactive); and `Cc1cccc(NC(c2cccc(F)c2)c2ccc3ccc(C)nc3c2O)n1` (stereo unspecified), with 0.98% (inactive); and `O=C(COC(=O)/C=C/c1ccc(S(=O)(=O)N2CCCCCC2)cc1)NCc1ccccc1Cl`, with -11.9% (inactive).

For `COc1cccc(CNC(=O)CCC(=O)N2CC3CCCN3c3ccccc32)c1` (stereo unspecified), the potentiation is -3.32% (inactive). In the case of `Cc1cccc(C(=O)N2c3nc(-c4ccco4)nn3C3(CCCCC3)[C@@H]3CCCC[C@@H]32)c1` it was 11.9% (inactive). Turning to `C=CCN1C(=O)C2(OCCCO2)c2cccc(Cl)c21`, the potentiation was 9.19% (inactive). In the case of `COc1cccc(C(=O)c2sc3nc(-c4ccccc4)cc(C(F)(F)F)c3c2N)c1` it was -10.4% (inactive).

Regarding `COc1ccc(CNC(=O)COC(=O)/C=C/c2ccc(S(=O)(=O)N3CCOCC3)cc2)cc1`, the potentiation is 33.3% (active). For `O=C(CC12CC3CC(CC(C3)C1)C2)Nc1ccc2c(c1)COC2=O`, the potentiation was -3.01% (inactive). In the case of `O=C(CCNC(=O)c1ccc(Br)cc1)NCCCc1ccccc1` it was 33% (active); in that of `O=C(Cn1cc(SCc2cccc(Cl)c2)c2ccccc21)N1CCCCC1`, 1.4% (inactive); in that of `CCc1cc2c(=O)n(-c3ccccc3)c(SCC(=O)O)nc2s1`, -3.23% (inactive).

For the compound `Cc1c(NC(=O)CSc2nnc(-c3cccnc3)n2N)c(=O)n(-c2ccccc2)n1C`, the potentiation was 73.3% (active). In the case of `CC(C)c1c(C(=O)N/N=C/c2ccc(-c3ccccc3)cc2)nnn1-c1nonc1N` it was 4.04% (inactive); in that of `CC(C)(C)NS(=O)(=O)c1ccc(NC(=O)C2CCCO2)cc1` (stereo unspecified), 5.45% (inactive). Then `Cc1cccc(OCCC(=O)Nc2cc(S(=O)(=O)N3CCCCC3)ccc2N2CCOCC2)c1`, with 38.1% (active). Regarding `COc1ccc(NC(C)=O)cc1NC(=O)CN1CCN(c2ccc(F)cc2)CC1`, the potentiation is -0.119% (inactive). In the case of `O=C(Nc1cccc(-c2nnc(-c3ccccc3)o2)c1)C1CCCO1` (stereo unspecified) it was 34% (active); in that of `COc1ccccc1CNCc1ccc(C(=O)O)s1`, 6.15% (inactive); in that of `Cc1cc(C)cc(-n2c(SCC(=O)NCC3CCCO3)nc3c([nH]c4ccccc43)c2=O)c1` (stereo unspecified), -6.86% (inactive). Consider `Cn1c(=O)[nH]c(=O)c2c1nc(N1CCCCCC1)n2CC(=O)c1ccccc1`, for which the potentiation is -3.5% (inactive). `COc1cc(Cl)c(NC(=O)C(NS(=O)(=O)c2cccs2)C(C)C)c(OC)c1` (stereo unspecified): the potentiation is -0.155% (inactive). In the case of `CN(C(=O)CSc1nnc(Nc2ccccc2)s1)C1CCS(=O)(=O)C1` (stereo unspecified) it was -2.37% (inactive); in that of `CC1CCN(c2nc3c(c(=O)[nH]c(=O)n3C)n2CCCc2ccccc2)CC1`, 45% (active).

As to `O=C(Nc1ccc(Br)cc1)c1cc2nc(-c3ccccc3)cc(-c3ccccc3)n2n1`, the potentiation was -4.38% (inactive). Then `Cc1cc(C)nc(SC(C)C(=O)N/N=C/c2cccs2)n1` (stereo unspecified), with 12.3% (inactive).

Turning to `Cc1ccc(-n2cnc3cc(C(=O)NCCC4=CCCCC4)ccc32)cc1Cl`, the potentiation was 9.63% (inactive). Then `COc1ccc(S(=O)(=O)c2cn(C)c3cc(N4CCCCC4)c(F)cc3c2=O)cc1`, with -4.51% (inactive); and `COc1ccc(NC(=O)CSc2nccn2C2CCCC2)cc1OC`, with 7.4% (inactive); and `O=C(NCc1ccccn1)c1c(O)c2c([nH]c1=O)CCCC2`, with 4.39% (inactive). Then `COc1ccc(C)cc1NC(=O)COCc1cc(-c2cccs2)on1`, with 3.43% (inactive); and `CN1C/C(=C/c2cccs2)C(=O)/C(=C\c2cccs2)C1`, with 41.9% (active). Regarding `CCc1nn(CC(=O)Nc2cccc(C)c2C)c(=O)c2cc3sccc3n12`, the potentiation was 8.71% (inactive).

In the case of `C[N+](C)(C)CCNC(=O)c1c(O)c2c([nH]c1=O)CCCC2`, the potentiation is 13.8% (inactive). On to `Cc1cc(C)cc(OCC(=O)Nc2c(C(=O)c3ccccc3)oc3ccccc23)c1`, for which the potentiation is -6.36% (inactive). Then `Cc1ccc(NC(=O)CSc2nc3c([nH]c4ccccc43)c(=O)n2-c2ccccc2)cc1Cl`, with 0.276% (inactive); and `CCCCNC(=S)NNC(=O)c1cc(C)on1`, with 37% (active); and `N#Cc1ccc(-c2cccs2)nc1SCc1ccc(Br)cc1`, with -0.921% (inactive).

Turning to `CC(C)(C)C(=O)CCN1C(=O)C2(OCCO2)c2ccccc21`, the potentiation is 31.3% (active).

In the case of `COc1cccc(-c2nc(CS(=O)(=O)CC(=O)N3CCN(c4cc(C)ccc4C)CC3)c(C)o2)c1`, the potentiation is 20.2% (inactive).

`CCOC(=O)N1CCc2c(sc(NCc3cccc(F)c3)c2C(=O)Nc2ccccc2OCC)C1`: the potentiation was -0.26% (inactive). Then `CCCN(CCC)CCNC(=O)c1ccc2c(c1)NC(=O)C(CS(=O)(=O)Cc1cccc(Br)c1)N2` (stereo unspecified), with 0.677% (inactive); and `O=C(Nc1ccc(S(=O)(=O)N2CCCCCC2)cc1)c1c(F)cccc1F`, with 2.54% (inactive); and `COc1ccc(CCNC(=O)c2cc(=O)c3c(C)cc(C)cc3o2)cc1OC`, with -14.8% (inactive). In the case of `NS(=O)(=O)c1cccc(NC(=O)CC23CC4CC(CC(Br)(C4)C2)C3)c1` it was 38.8% (active); in that of `Cc1c(Cl)cccc1NC(=O)Nc1ccc(C(=O)N2CCCC2)cc1`, -6.53% (inactive). Then `CCOC(=O)c1ccc(N2C(=O)c3n[nH]c(-c4ccco4)c3C2c2ccc(O)cc2)cc1` (stereo unspecified), with -20% (inactive); and `NC(=O)c1sc2nc3c(c(-c4ccccc4)c2c1N)CCC3`, with 37.2% (active); and `COc1ccc(Cl)cc1-n1c(C)cc(C(=O)OCC(=O)N2CC(=O)Nc3ccccc32)c1C`, with -19.1% (inactive). On to `CN(C)CCCn1c(-c2ccc(Cl)cc2)csc1=Nc1ccccc1`, for which the potentiation was -16.7% (inactive).

Take `CCN1CCc2nc3sc(C(=O)Nc4ccccc4OC(F)(F)F)c(N)c3cc2C1`: the potentiation was 3.95% (inactive). In the case of `Cc1ccc2c(=O)c(C(=O)c3ccc(F)cc3)cn(CC(=O)NC3CCCCC3)c2n1`, the potentiation is -9.33% (inactive).

With `CCOc1cc2c(cc1OCC)C(C(=O)O)C(c1ccc(OC)c(O)c1)N(C)C2=O` (stereo unspecified), the potentiation was -25.6% (inactive). In the case of `COCc1c(C(=O)N/N=C/C2CC=CCC2)nnn1-c1nonc1N` (stereo unspecified) it was 5.51% (inactive); in that of `Cc1c(Cl)cccc1NC(=O)NCc1ccc(C)n1C`, 6.36% (inactive); in that of `CCCC(C)n1[nH]c(=O)c2c(C)cc(C)nc21` (stereo unspecified), 33% (active). Then `COc1ccccc1N1CCN(c2ncnc3onc(-c4ccc(F)cc4)c23)CC1`, with -4.24% (inactive).

In the case of `O=C(Nc1ccc(S(=O)(=O)N2CCCCC2)cc1)c1cnccn1`, the potentiation is 30.4% (active). Then `Cc1ccc(SCCSc2ncccn2)cc1`, with -3.01% (inactive).

Regarding `O=C(NCCCN1CCCC1=O)c1ccc(S(=O)(=O)Nc2ccccc2)cc1`, the potentiation is 3.61% (inactive).

Regarding `O=C(Nc1c(-c2ccc(F)cc2)nc2ccccn12)c1cccc(F)c1`, the potentiation is 12.9% (inactive). Turning to `CCn1c(SCC(=O)N(C)C2CCS(=O)(=O)C2)nnc1-c1cccs1` (stereo unspecified), the potentiation was 43.3% (active). In the case of `COC(=O)c1ccc(OC)c(Cn2c(=O)n(Cc3ccccc3)c(=O)c3c2c2cc(OC)ccc2n3C)c1` it was -2.94% (inactive); in that of `O=C(COc1ccc(Cl)cc1)N1CCN(c2cccc(C(F)(F)F)c2)CC1`, 35.5% (active). In the case of `CCOC(=O)C1CCN(c2ncnc3c2c(-c2ccccc2)cn3-c2cccc(C)c2)CC1` it was -2.84% (inactive). On to `CCOc1ccc(S(=O)(=O)Nc2ccc(C(=O)NCCCN3CCCC3=O)cc2)cc1`, for which the potentiation is 11.5% (inactive). In the case of `COc1ccccc1N1CCN(C(=O)c2cc(-c3ccc(Cl)c(Cl)c3)on2)CC1` it was 69.4% (active). Then `CSc1ccc(CCNC(=O)c2ccc3c(c2)nc2n3CCOC2)cc1`, with 8.52% (inactive). Consider `Cc1ccc(N2CCN(C(=O)CCc3c(C)nc4c(c3C)c(=O)n(C)c(=O)n4C)CC2)c(C)c1`, for which the potentiation was -0.454% (inactive).

Source of the values: PubChem BioAssay AID485347 (National Center for Advancing Translational Sciences (NCATS), 2010).
